Drawing on PubChem BioAssay (Tox21), this text covers Potency for 30 molecules.

Several values for one entry are separate records, joined by “and”; a condition that tells them apart may be missing. Identical values can stand only once. Inconclusive results are not listed. A call without a number means that no potency is given here. Some structures have more than one record in an assay (separate samples or runs), and their calls can disagree. Activity calls are given as the source filed them. Calls come from the whole dose curve; as a rule, active = well fitted activation curve with a large enough effect in the repeat runs; inconclusive = weak or mixed curves; inactive = flat fitted curve, though single readings scatter.
Potency is the fitted concentration of half-maximal effect.

The test in a line: A CellTox Green Cytotoxicity Assay to monitor cytotoxicity in HEK293 cells - 32 hour (AID 1224881). Note: nearly all actives have a fitted effect of over 40% in size. The settings on record: CellTox Green fluorescence; series mostly up to 76.8 µM. The method, boiled down:
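Read-out: fluorescence of a cell-impermeant cyanine dye staining DNA of dead cells, proportional to cytotoxicity. HEK293, 600 cells/well with reagent, compound (23 nL DMSO) added after 5 h; reads at 0, 8, 16, 24, 32, 40 h.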
As to `Clc1ccc2cc3ccccc3cc2c1`, the Potency result was “inactive”.

Consider `Nc1ccccc1O`, for which the Potency result was “inactive”.

With `Cc1oc(-c2ccccc2)nc1CCC(=O)c1ccc(CC2SC(=O)NC2=O)cc1` (stereo not given), the Potency result is “inactive”.

As for `CS(=O)(=O)CCNCc1ccc(-c2ccc3ncnc(Nc4ccc(OCc5cccc(F)c5)c(Cl)c4)c3c2)o1`, the Potency entry was “inactive”.

Consider `O=C(O)c1c(Cl)cccc1Cl`, for which the Potency result is “inactive”.

For `CCC1OCC(COc2ccc(Oc3ccccc3)cc2)O1` (stereo not given), the Potency result was “inactive”.

On to `CCN(Cc1cccnc1)C(=O)c1cccc(Cl)c1[C@]1(C)C(=O)N(Cc2ccc(OC)cc2OC)c2ccc(Cl)cc21`, for which the Potency result is “inactive”.

Regarding `Cn1cc(C(=O)[C@@H]2CCc3nc[nH]c3C2)c2ccccc21`, the Potency result was “inactive”.

Turning to `C[C@H]1[C@H]2CC[C@H]3[C@@H]4CC=C5C[C@@H](N(C)C)CC[C@]5(C)[C@H]4CC[C@]23CN1C`, the Potency result is “inactive”.

As to `COCCCC/C(=N\OCCN)c1ccc(C(F)(F)F)cc1`, the Potency entry is “inactive”.

Take `CCCCCCCCCCCCCCCCCC[N+](C)(C)Cc1ccccc1`: the Potency is 24.8 µM (active).

Regarding `CCN(C(=O)c1cc(C)cc(OC[C@H](C)Nc2ccncc2)c1)C(C)C`, the Potency result is “inactive”.

Take `O=[N+]([O-])c1cc([N+](=O)[O-])c2ccc(S(=O)(=O)O)cc2c1O`: the Potency entry is “inactive”.

`Cc1cccc(CN2CCN(C(c3ccccc3)c3ccc(Cl)cc3)CC2)c1` (stereo not given): the Potency result is “inactive”.

With `CCCCN1C(=O)[C@@H]([C@H](O)C2CCCCC2)NC(=O)C12CCN(Cc1ccc(Oc3ccc(C(=O)O)cc3)cc1)CC2`, the Potency entry was “inactive”.

Take `Cc1onc(-c2ccccc2Cl)c1C(=O)N[C@@H]1C(=O)N2[C@@H]1SC(C)(C)[C@@H]2C(=O)O`: the Potency result was “inactive”.

On to `CCCCCOc1ccccc1/C(=C\SC)n1ccnc1`, for which the Potency entry was “inactive”.

Take `Cc1[nH]nc2c1N=C(c1ccccc1Cl)c1cc([N+](=O)[O-])ccc1N2`: the Potency entry was “inactive”.

Consider `CCCCCCCCOC(=O)c1ccc(O)cc1`, for which the Potency was 43.5 µM (active) and 43.6 µM (active).

Consider `CO[Si](CCCNc1ccccc1)(OC)OC`, for which the Potency result is “inactive”.

For the molecule `CCCCCCCCS(=O)C(C)Cc1ccc2c(c1)OCO2` (stereo not given), the Potency result was “inactive”.

On to `Cc1c(C)c2c(c(C)c1OC(=O)CCC(=O)O)CC[C@@](C)(CCC[C@H](C)CCC[C@H](C)CCCC(C)C)O2`, for which the Potency result was “inactive”.

With `CCOC(=O)/C=C(C)/C=C/C=C(C)/C=C/c1c(C)cc(OC)c(C)c1C`, the Potency result is “inactive”.

In the case of `CC[C@H](c1ccc(O)cc1)[C@@H](CC)c1ccc(O)cc1`, the Potency was 38.9 µM (active) and inactive.

As for `Cc1cc(O)c(C(C)(C)C)cc1C(C)(C)C`, the Potency is 24.5 µM (active).

As to `CCCCC(CC)CN=C(N)NC(N)=NCCCCCCN=C(N)NC(N)=NCC(CC)CCCC` (stereo not given), the Potency was 9.52 µM (active).

`O=C(N/N=C/c1ccccc1O)c1ccncc1`: the Potency entry is “inactive”.

For `CCN(C(=O)N(CC)c1ccccc1)c1ccccc1`, the Potency result is “inactive”.

On to `CC[C@@]1(O)C(=O)OCc2c1cc1n(c2=O)Cc2cc3c(CN(C)C)c(O)ccc3nc2-1`, for which the Potency was 23.9 µM (active).

`O=C1c2ccccc2Cc2ccccc21`: the Potency entry is “inactive”.
